# Measurements: PubChem BioAssay (Tox21)
# Records with an inconclusive call do not appear. A call without a number means that no potency is given here. Unmarked numbers belong to inactive results. Calls of active or inactive are those of the source. Calls follow the shape of the dose curve; as a rule, active = well fitted inhibition curve with a large enough effect in the signal ratio in the repeat runs, with a control signal flat; inconclusive = weak or mixed curves, or effect the other way; inactive = flat fitted curve, though single readings scatter; the % refers to the signal ratio.
# Target: D(2) dopamine receptor (Homo sapiens) (UniProt P14416)
# Test: Dopamine D2 receptor (DRD2) small molecule antagonists, cell-based qHTS assay (AID 1963595)
# Conditions: HEK293-DRD2 cAMP HTRF antagonist mode; series mostly up to 92.4 µM
# Source text: National Center for Advancing Translational Sciences [NCATS]
# Division of Preclinical Innovation [DPI]
# U.S. Environmental Protection Agency [EPA]
# National Institutes of Environmental Health Sciences [NIEHS]
# National Toxicology Program [NTP]
# U.S. Food and Drug Administration [FDA]
# DRD2 is the D2 subtype of the dopamine receptor, which is coupled to Gi subtype of G protein-coupled receptor. This G protein-coupled receptor inhibits adenylyl cyclase activity. The DRD2-HEK293 cell line stably expressing D2 dopamine receptor can be used for screening agonists and antagonists of interactions between D2 and its ligands. The Hek293-DRD2 cAMP assay is based on HTRF technology. It measures changes of cAMP accumulation in response to Gi coupled GPCR activation or inhibition.
# Tox21 Assay Protocol Summary:
# DRD2-Hek293 cells were dispensed at 600 cells/3uL/well in 1536-well white plates using a Multidrop Dispenser. After the assay plates were incubated at a 37 C/5% CO2 incubator for 24 h, 1 uL of Ro20-1724 at final concentration of 0.1 mM was transferred to the assay plate by a Flying Reagent Dispenser. Following Ro20-1724 addition, 23 nL of compound dissolved in DMSO, positive controls or DMSO only was added to the assay plates via Wako pintool station. The assay plates were incubated at room temperature for 10 min. Next, 1 uL of mixture of NKH477 (final concentration at 200 nM) and quinpirole (final concentration at 12 nM) was added into the plates. After the assay plates were incubated at room temperature for an additional 30 min, 2.5 ul/well of cAMP-d2 and 2.5 ul/well of anti-cAMP-cryptate were added respectively into the assay plates using a Flying Reagent Dispenser. The plates were incubated at room temperature for 1 h. The fluorescence intensity in the plates was measured at 340 nm excitation and 665 & 620 nm emission by an Envision plate reader.
# Potency is read from the fitted curve at half-maximal effect.
# Chain of D(2) dopamine receptor (Homo sapiens) (P14416 whole entry, looked up): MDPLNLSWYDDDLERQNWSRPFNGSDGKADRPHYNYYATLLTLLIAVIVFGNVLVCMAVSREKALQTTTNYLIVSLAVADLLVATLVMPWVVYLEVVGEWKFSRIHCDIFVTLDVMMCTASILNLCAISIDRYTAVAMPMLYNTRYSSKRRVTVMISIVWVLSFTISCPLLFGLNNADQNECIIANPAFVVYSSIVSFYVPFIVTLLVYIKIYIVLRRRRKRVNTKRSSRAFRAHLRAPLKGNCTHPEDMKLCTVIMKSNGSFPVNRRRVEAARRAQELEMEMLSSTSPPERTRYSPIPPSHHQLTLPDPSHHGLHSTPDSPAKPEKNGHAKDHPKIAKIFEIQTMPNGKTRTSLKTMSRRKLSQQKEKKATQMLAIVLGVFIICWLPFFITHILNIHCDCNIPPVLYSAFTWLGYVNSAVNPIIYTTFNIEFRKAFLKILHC
Compound,Potency,"activity change, negative = inhibition"
Cc1cc(CCCOc2c(C)cc(-c3noc(C(F)(F)F)n3)cc2C)on1,inactive,
O=C(O)CCC(=O)OC[C@@H](NC(=O)C(Cl)Cl)[C@H](O)c1ccc([N+](=O)[O-])cc1,inactive,
CCCOc1ccccc1-c1nc2n[nH]nc2c(=O)[nH]1,inactive,
CC(C)=CCC/C(C)=C/CC/C(C)=C/CO,inactive,
OCCN(CCO)c1cccc(Cl)c1,inactive,
CC(=O)OC(C)(C)C,inactive,
CCCCCC(=O)OCC,inactive,
O=c1[nH]cnc2ccccc12,inactive,
CC(CCl)OC(C)CCl (stereo not given),inactive,
O=NN(CCCl)C(=O)NC1CCCCC1,inactive,
NC1CCN(c2cccc(Cl)n2)CC1,inactive,
Cc1ncc(CO)c(C=O)c1O,inactive,
O=C(O)/C=C/c1ccc(/C=C/C(=O)O)cc1,inactive,
CC(=O)OCC(=O)[C@@]1(O)CC[C@H]2[C@@H]3CCC4=CC(=O)C=C[C@]4(C)[C@@]3(F)[C@@H](O)C[C@@]21C,inactive,
Cc1cc(O)c(C)c(C)c1O,inactive,
O=C(NCC1CN(c2ccc(N3CCOCC3=O)cc2)C(=O)O1)c1ccc(Cl)s1 (stereo not given),inactive,
O=CNNC=O,inactive,
Cc1ccc(S)cc1,inactive,
CCCCCCCCN,inactive,
Nc1cccc(S(=O)(=O)O)c1,inactive,

Compound,Potency,"activity change, negative = inhibition"
Cc1cccc(C)c1NC(=O)c1cc(S(N)(=O)=O)c(Cl)cc1O,inactive,
CCC1(C)C(=O)N(Cl)C(=O)N1Cl (stereo not given),inactive,
Cc1c(N=C=O)cccc1N=C=O,inactive,
CC(=O)c1ccc(C(C)=O)cc1,inactive,
COc1ccc(OC)c(N=Nc2c(O)ccc3ccccc23)c1,inactive,
O=C(O)C1CCC1,inactive,
CC(CC(=O)O)CC(C)(C)C (stereo not given),inactive,
Cc1cccn2c(=O)c(-c3nnn[nH]3)cnc12,,-1.25% [at 18.9 µM]
CCCCC(CC)(CO)CO,inactive,
Cc1c(C)c2c(c(C)c1O)CC[C@@](C)(CCC[C@H](C)CCC[C@H](C)CCCC(C)C)O2,inactive,
Cc1scc2c1N(C(=O)CN1CCN(C)CC1)c1ccccc1NC2=O,inactive,
c1ccc(CNc2ncnc3nc[nH]c23)cc1,inactive,
CCN[C@@H]1C[C@H](N)[C@@H](OC2OC(CN)=CCC2N)[C@H](O)[C@H]1O[C@H]1OC[C@](C)(O)[C@H](NC)[C@H]1O (stereo not given in full),,14.9% [at 0.348 µM]
CC1CC(C)C(=O)C1=O (stereo not given),inactive,
CC(C)(C)CC(=O)OCC(=O)[C@@]1(O)CC[C@H]2[C@@H]3CCC4=CC(=O)C=C[C@]4(C)[C@H]3[C@@H](O)C[C@@]21C,inactive,
CC1(C)S[C@@H]2[C@H](NC(=O)Cc3ccccc3)C(=O)N2[C@H]1C(=O)O (tested in a mixture with another compound),inactive,
CC(CCc1ccc(O)cc1)NCCc1ccc(O)c(O)c1 (stereo not given),10.6 µM (active),
CCCOC(=O)c1ccc(C(=O)OCCC)nc1,inactive,
CCOC(=O)CC(C)O (stereo not given),inactive,
Cc1c(C)c([N+](=O)[O-])c(C(C)(C)C)c([N+](=O)[O-])c1C,inactive,
